Measurements reported in PubChem BioAssay (NCATS).
Inconclusive results are not listed. Activity calls are given as the source filed them. Calls follow the shape of the dose curve; as a rule, active = well fitted curve in the direction sought with a large enough effect; inconclusive = small, poorly fitted or top-dose-only effect, or another doubt; inactive = no such curve, though single readings can be large; an effect the other way counts as inactive or inconclusive.

Columns and labels:
[1] = test system: HACAT; assay: qHTS assay to identify novel small-molecules to repurpose for Merkel cell carcinoma treatment (AID 1296009); settings: MCC and control cell lines, CellTiter-Glo viability, 72 h; at 44.8 µM (top of the series) unless noted; also: nearly all actives have a fitted effect of over 60% in size
In short: (§1)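 Cells were treated for 72 hr at 37 degree celsius with compounds in 8- or 11-point dose response. Viability was read by CellTiter-Glo luminescence, normalized to no-cell (cytotoxicity) and DMSO controls.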

[2] = test system: MCC-13; assay: as above; settings: MCC and control cell lines, CellTiter-Glo viability, 72 h; series mostly up to 46 µM
In short: as §1

[3] = test system: MCC-26; assay: as above; settings: MCC and control cell lines, CellTiter-Glo viability, 72 h; series mostly up to 46 µM
In short: as §1

[4] = test system: MKL-1; assay: as above; settings: MCC and control cell lines, CellTiter-Glo viability, 72 h; series mostly up to 46 µM
In short: as §1

[5] = test system: MKL-2; assay: as above; settings: MCC and control cell lines, CellTiter-Glo viability, 72 h; series mostly up to 46 µM
In short: as §1

[6] = test system: WaGa; assay: as above; settings: MCC and control cell lines, CellTiter-Glo viability, 72 h; series mostly up to 46 µM
In short: as §1

[7] = test system: Es-2; assay: Primary qHTS to identify gynecologic anti-cancer compounds using libraries of approved drugs and bioactive compounds (AID 1345084); settings: Gynecologic cancer cell panel viability, ATPlite luminescence, 48 h; series mostly up to 57.5 µM; also: nearly all actives have a fitted effect of over 55% in size
In short: (§2)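 Five-concentration response, 48 h; readout is ATP-driven luciferase luminescence.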

[8] = test system: HeLa; assay: as above; settings: Gynecologic cancer cell panel viability, ATPlite luminescence, 48 h; series mostly up to 57.5 µM
In short: as §2

[9] = test system: Hek293T; assay: as above; settings: Gynecologic cancer cell panel viability, ATPlite luminescence, 48 h, control line for the selectivity index; series mostly up to 57.5 µM
In short: as §2

[10] = test system: JEG-3; assay: as above; settings: Gynecologic cancer cell panel viability, ATPlite luminescence, 48 h; series mostly up to 57.5 µM
In short: as §2

[11] = test system: C33A; assay: as above; settings: Gynecologic cancer cell panel viability, ATPlite luminescence, 48 h; series mostly up to 57.5 µM
In short: as §2

[12] = test system: CASKI; assay: as above; settings: Gynecologic cancer cell panel viability, ATPlite luminescence, 48 h; series mostly up to 57.5 µM
In short: as §2

[13] = test system: OV90; assay: as above; settings: Gynecologic cancer cell panel viability, ATPlite luminescence, 48 h; series mostly up to 57.5 µM
In short: as §2

[14] = test system: PA-1; assay: as above; settings: Gynecologic cancer cell panel viability, ATPlite luminescence, 48 h; series mostly up to 57.5 µM
In short: as §2

[15] = test system: SKOV3; assay: as above; settings: Gynecologic cancer cell panel viability, ATPlite luminescence, 48 h; series mostly up to 57.5 µM
In short: as §2

[16] = test system: Tov-21-G; assay: as above; settings: Gynecologic cancer cell panel viability, ATPlite luminescence, 48 h; series mostly up to 57.5 µM
In short: as §2

[17] = test system: UISO; assay: qHTS assay to identify novel small-molecules to repurpose for Merkel cell carcinoma treatment (AID 1296009); settings: MCC and control cell lines, CellTiter-Glo viability, 72 h; series mostly up to 46 µM; also: nearly all actives have a fitted effect of over 60% in size
In short: as §1

[18] = test system: CAOV3; assay: Primary qHTS to identify gynecologic anti-cancer compounds using libraries of approved drugs and bioactive compounds (AID 1345084); settings: Gynecologic cancer cell panel viability, ATPlite luminescence, 48 h; series mostly up to 57.5 µM; also: nearly all actives have a fitted effect of over 55% in size
In short: as §2

[19] = test system: NIH3T3; assay: qHTS assay to identify novel small-molecules to repurpose for Merkel cell carcinoma treatment (AID 1296009); settings: MCC and control cell lines, CellTiter-Glo viability, 72 h; at 44.8 µM (top of the series) unless noted; also: nearly all actives have a fitted effect of over 60% in size
In short: as §1

[20] = test system: HEK293T; assay: as above; settings: MCC and control cell lines, CellTiter-Glo viability, 72 h; at 44.8 µM (top of the series) unless noted
In short: as §1
% is scaled to controls: 0 for no effect and ±100 for the full control effect; potency is read from the fitted curve at half-maximal effect.

Oc1ccc(CCNCCCCCCNCCc2ccccc2)cc1O
active: Potency [4] 2.11 µM | Potency [5] 0.596 µM | Potency [6] 10.6 µM
inactive: outcome [1] | Potency [2] | Potency [3] | Potency [7] | Potency [8] | Potency [9] | Potency [10]

Cc1ccc(/C=N/n2c(-c3ccccc3)csc2=S)cc1
inactive: outcome [1] | Potency [2] | Potency [3] | Potency [4] | Potency [11] | Potency [12] | Potency [7] | Potency [8] | Potency [9] | Potency [10] | Potency [13] | Potency [14] | Potency [15] | Potency [16]

CO[C@@H]1[C@@H](O[C@@H]2O[C@H](C)[C@@H](O[C@H]3C[C@@](C)(O)[C@@H](O)[C@H](C)O3)[C@H](N(C)C)[C@H]2O)[C@@H](CC=O)C[C@@H](C)[C@@H](O[C@@H]2CC[C@H](N(C)C)[C@@H](C)O2)/C=C/C=C/C[C@@H](C)OC(=O)C[C@H]1OC(C)=O
inactive: outcome [1] | Potency [2] | Potency [3] | Potency [4] | Potency [5] | Potency [17] | Potency [11] | Potency [18] | Potency [12] | Potency [7] | Potency [8] | Potency [9] | Potency [10] | Potency [13] | Potency [14] | Potency [15] | Potency [16]

C=CCOc1cc(Cl)ccc1C(=O)NCCN(CC)CC
inactive: outcome [1] | Potency [2] | Potency [3] | Potency [4] | Potency [5] | Potency [17] | Potency [6] | Potency [11] | Potency [18] | Potency [12] | Potency [7] | Potency [8] | Potency [9] | Potency [10] | Potency [14] | Potency [15] | Potency [16]

C=C(C)C(=O)OCC(O)CO (configuration not stated)
inactive: outcome [1] | Potency [2] | Potency [3] | Potency [4] | Potency [5] | Potency [17] | Potency [6] | Potency [11] | Potency [18] | Potency [7] | Potency [8] | Potency [9] | Potency [10] | Potency [13] | Potency [14] | Potency [15] | Potency [16]

C[C@@H](C1=C(CCN(C)C)Cc2ccccc21)c1ccccn1
inactive: outcome [1] | Potency [2] | Potency [3] | Potency [4] | Potency [5] | Potency [17] | Potency [6] | Potency [11] | Potency [18] | Potency [12] | Potency [7] | Potency [8] | Potency [10] | Potency [14] | Potency [15] | Potency [16]

CCOC(=O)c1cc(=O)c2c(OCC(COc3cccc4oc(C(=O)OCC)cc(=O)c34)OC(=O)[C@@H](N)CCCCN)cccc2o1
inactive: outcome [1] | Potency [2] | Potency [3] | Potency [4] | outcome [19] | Potency [17] | Potency [11] | Potency [18] | Potency [12] | Potency [7] | Potency [8] | Potency [9] | Potency [10] | Potency [13] | Potency [14] | Potency [15] | Potency [16]

CCN(CC)CC(=O)Nc1c(C)cccc1C(=O)OC
inactive: outcome [1] | Potency [2] | Potency [3] | Potency [4] | Potency [5] | Potency [17] | Potency [6] | Potency [11] | Potency [18] | Potency [12] | Potency [7] | Potency [8] | Potency [9] | Potency [10] | Potency [13] | Potency [14] | Potency [15] | Potency [16]

CC1CCCCN1CCCOC(=O)c1ccc(OC2CCCCC2)cc1 (configuration not stated)
inactive: outcome [1] | Potency [2] | Potency [3] | Potency [17] | Potency [11] | Potency [12] | Potency [7] | Potency [8] | Potency [9] | Potency [10] | Potency [13] | Potency [14] | Potency [16]

N[C@@H](Cn1ccc(=O)c(O)c1)C(=O)O
inactive: outcome [1] inactive [at 4.96 µM] | activity change, negative = cytotoxicity [11] 19.3% [at 6.55 µM] | activity change, negative = cytotoxicity [18] 11.6% [at 6.55 µM] | activity change, negative = cytotoxicity [12] 1.33% [at 6.55 µM] | activity change, negative = cytotoxicity [7] 4.8% [at 6.55 µM] | activity change, negative = cytotoxicity [8] -0.102% [at 6.55 µM] | activity change, negative = cytotoxicity [9] -0.477% [at 6.55 µM] | activity change, negative = cytotoxicity [10] 1.6% [at 6.55 µM] | activity change, negative = cytotoxicity [13] 12.3% [at 6.55 µM] | activity change, negative = cytotoxicity [14] 16.1% [at 6.55 µM] | activity change, negative = cytotoxicity [15] 23.2% [at 6.55 µM] | activity change, negative = cytotoxicity [16] -4.16% [at 6.55 µM]

COc1ccc(-n2nc(CCC(=O)N(C)O)cc2-c2ccc(Cl)cc2)cc1
active: Potency [5] 21.1 µM | Potency [15] 31.6 µM
inactive: outcome [1] | Potency [3] | Potency [11] | Potency [18] | Potency [12] | Potency [8] | Potency [9]

O=C(O)Cn1c(=O)n(Cc2ccc(Br)cc2F)c(=O)c2ccc(Cl)cc21
inactive: outcome [20] | Potency [2] | Potency [3] | Potency [4] | Potency [5] | outcome [19] | Potency [17] | Potency [6] | Potency [11] | Potency [18] | Potency [12] | Potency [7] | Potency [8] | Potency [9] | Potency [10] | Potency [13] | Potency [14] | Potency [15] | Potency [16]

O=C1NC(c2ccccc2)(c2ccccc2)C(=O)N1COP(=O)(O)O
inactive: outcome [20] | Potency [2] | Potency [3] | Potency [4] | Potency [5] | outcome [19] | Potency [17] | Potency [6] | Potency [11] | Potency [18] | Potency [12] | Potency [7] | Potency [8] | Potency [9] | Potency [10] | Potency [13] | Potency [14] | Potency [15] | Potency [16]

CCc1cc2cc(OC)c(OC)cc2c(Cc2ccccc2)n1
inactive: outcome [1] | Potency [2] | Potency [4] | Potency [17] | Potency [6] | Potency [11] | Potency [18] | Potency [12] | Potency [7] | Potency [8] | Potency [9] | Potency [10] | Potency [13] | Potency [14] | Potency [15] | Potency [16]

Nc1cccc2c(N)cccc12
active: Potency [2] 38.6 µM | Potency [4] 6.11 µM | Potency [5] 1.93 µM | Potency [17] 10.9 µM | Potency [6] 19.3 µM | Potency [13] 20 µM
inactive: outcome [1] inactive [at 92 µM] | Potency [7] | Potency [8] | Potency [9]

Nc1cc(C(F)(F)F)ccc1S
inactive: outcome [1] | outcome [19] | Potency [11] | Potency [12] | Potency [7] | Potency [8] | Potency [9] | Potency [10] | Potency [13] | Potency [14] | Potency [15] | Potency [16]
active: Potency [5] 11.9 µM | Potency [17] 13.3 µM

CCS(=O)(=O)c1ccc(OC)c(C(=O)OC)c1
inactive: outcome [20] | Potency [2] | Potency [3] | Potency [4] | Potency [5] | outcome [19] | Potency [17] | Potency [6] | Potency [11] | Potency [18] | Potency [12] | Potency [7] | Potency [8] | Potency [9] | Potency [10] | Potency [13] | Potency [14] | Potency [15] | Potency [16]
